Assay outcomes: PubChem, several laboratories
This is a sample that favours compounds with a hit; in the whole collection about 1.7% have one here.
LYPLA2 inh: LYPLA2 (human) inhibition in PME1 counter-screen; O95372; recombinant LYPLA2, FP-Rh probe fluorescence polarization; inhibition, % at 5.9 µM; hit rate 0.38% among 320,000; AID 2177;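 active means inhibition above the screen-wide mean plus 3 SD, limit set per campaign, cut at about 26% in these data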;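 further: 0% = LYPLA2 with DMSO and 100% = wells lacking LYPLA2 enzyme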
PREPL inh: human PREPL enzyme inhibition. Q4J6C6. recombinant PREPL, fluorescence polarization activity-based probe. inhibition, % at 5.96 µM. hit rate 0.68% among 320,000. AID 2751; in the data active means inhibition above about 43%;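 further: 0% = enzyme with DMSO and 100% = wells lacking enzyme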
Target sequence (Q4J6C6 whole entry, looked up): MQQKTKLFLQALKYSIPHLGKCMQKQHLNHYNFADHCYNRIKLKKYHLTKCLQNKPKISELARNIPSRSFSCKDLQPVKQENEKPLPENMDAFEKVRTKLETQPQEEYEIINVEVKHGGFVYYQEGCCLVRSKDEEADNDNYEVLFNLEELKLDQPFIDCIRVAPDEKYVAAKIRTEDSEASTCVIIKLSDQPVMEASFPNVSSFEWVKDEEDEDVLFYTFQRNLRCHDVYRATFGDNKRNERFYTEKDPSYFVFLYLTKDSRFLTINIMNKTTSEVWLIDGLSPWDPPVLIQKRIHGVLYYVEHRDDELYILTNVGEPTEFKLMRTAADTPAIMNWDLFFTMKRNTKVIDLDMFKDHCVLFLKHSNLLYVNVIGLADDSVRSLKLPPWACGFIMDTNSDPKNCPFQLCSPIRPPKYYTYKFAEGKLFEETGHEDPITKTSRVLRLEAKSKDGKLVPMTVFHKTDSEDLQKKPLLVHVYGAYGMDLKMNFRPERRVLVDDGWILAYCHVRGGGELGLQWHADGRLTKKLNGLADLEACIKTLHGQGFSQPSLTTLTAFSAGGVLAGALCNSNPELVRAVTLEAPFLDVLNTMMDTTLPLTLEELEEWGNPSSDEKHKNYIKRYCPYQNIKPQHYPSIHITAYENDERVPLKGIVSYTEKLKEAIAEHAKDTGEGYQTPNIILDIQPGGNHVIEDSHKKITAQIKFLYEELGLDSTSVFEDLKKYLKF
Rin1 Abl inh: inhibitors of human Rin1-Abl protein interaction; P00519+Q13671; TR-FRET Rin1/Abl binding, biochemical; inhibition, % at 7.35 µM; hit rate 0.4% among 360,000; in the data active means inhibition above about 5%, passing the limit was not always enough
Hck Nef HTS: inhibitors of human Hck kinase activated by Nef. Recombinant Hck-YEEI plus Nef, Z-Lyte FRET kinase assay. hit rate 0.68% among 220,000. P08631. inhibition, % at 20 µM;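 active means Hck-Nef kinase inhibition above about 50%, limit read from the data; inactive means inhibition below that limit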;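 further: 0% = DMSO with Hck plus Nef and 100% = Hck alone without Nef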
LYPLA1 inh: blocks human lysophospholipase 1, a PME1 counter-screen; recombinant LYPLA1, FP-Rh probe fluorescence polarization; inhibition, % at 5.9 µM; hit rate 0.16% among 320,000; O75608;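 active means inhibition above the mean of all tested compounds plus 3 SD, set per campaign, cut at about 14% in these data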;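 further: inhibitors block serine hydrolase probe labeling of LYPLA1 so polarization falls; 0% = enzyme with DMSO and 100% = wells lacking LYPLA1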
p97 ATPase inh: human p97 ATPase inhibition | P55072 | recombinant p97 ATPase, Kinase-Glo ATP luminescence, 3 h | inhibition, % at 8 µM | hit rate 0.42% among 220,000 | AID 1481; in the data active means inhibition above about 15%;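 further: 0% = DMSO vehicle and 100% = wells lacking enzyme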
LYPLA2 confirm: counter-screen for PME1 inhibitors: confirmation of human LYPLA2 inhibitors; hit rate 72% among 1,100; inhibition, % at 5.9 µM; shares compounds with LYPLA2 inh; AID 2232; recombinant LYPLA2, FP-Rh probe fluorescence polarization;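 active means mean inhibition across replicates above the hit cutoff set in the primary screen, cut at about 26% in these data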;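 further: blocked labeling of the enzyme by serine hydrolase FP-Rh probe lowers polarization; 0% = enzyme with DMSO and 100% = wells lacking LYPLA2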
LYPLA2 ABPP: LYPLA2 (human) inhibition, late stage results; inhibition, % at 20 µM; rhLYPLA2 in mouse brain proteome, gel ABPP FP-Rh; shares compounds with LYPLA2 inh; hit rate 30% among 150;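 active means inhibition of LYPLA2 enzyme probe labeling above about 50%, limit read from the data; inactive means inhibition below that limit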;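 further: loss of FP-Rh probe labeling of the LYPLA2 gel band measured as band density; 0% = DMSO only control band and 100% = blank gel background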
The depositor's hits bear a star; x = not tested or not shown.

SMILES | LYPLA2 inh | PREPL inh | Rin1 Abl inh | Hck Nef HTS | LYPLA1 inh | p97 ATPase inh | LYPLA2 confirm | others
CC(=O)c1ccc(N2CCN(C(=O)c3cc4c(s3)CCCC4)CC2)cc1 | 44.0* | 42.3 | 0.5 | 6.9 | 3.4 | -3.4 | 53.8* | LYPLA2 ABPP=28.0
Cc1cc(Cl)ccc1NC(=O)CCN1C(=O)NC(C)(C)C1=O | 3.9 | 2.1 | 1.4 | x | -3.3 | x | x
Cc1ccc(NC(=O)c2ccc3c(c2)CCN3S(C)(=O)=O)c(C)c1 | -2.4 | 2.3 | 2.3 | x | 2.6 | x | x
Cn1c(=O)oc2cc(S(=O)(=O)N3CCC(C(=O)N4CCN(c5ccc(F)cc5)CC4)CC3)ccc21 | 43.8* | 6.2 | 1.2 | x | -2.2 | x | 39.2*
COc1ccc(CN(CCN(C)C)c2ccccn2)cc1 | -2.7 | -0.3 | 0.7 | 0.3 | 1.0 | 1.1 | x
COc1cc(/C=C2\SC(=O)N(CC(=O)Nc3cccc(C)c3)C2=O)ccc1OC(C)C(=O)O (stereo not given) | 74.4* | -4.3 | -1.7 | x | -3.3 | x | 73.6* | LYPLA2 ABPP=80.0*
Cn1c(=O)c2c(nc(NCc3ccco3)n2Cc2ccc(Cl)cc2Cl)n(C)c1=O | 3.3 | 12.3 | -1.0 | 4.5 | 0.8 | 4.3 | x
O=C(O)c1ccc(N=Cc2nc(-c3ccco3)oc2O)cc1 | 30.8* | 4.6 | -1.8 | 21.7 | 1.1 | 5.0 | 36.7*
CCCC(=O)N1CCCC1(C)C(=O)Nc1ccc(-n2cccc2)cc1 (stereo not given) | x | x | -0.7 | x | x | x | x
CCc1nc(SCC(=O)Nc2ccc(Br)cn2)n[nH]1 | 8.4 | 5.7 | 4.1 | x | 1.5 | x | x
CN(Cc1ccc(F)cc1)C(=O)c1cccc(S(=O)(=O)NCc2ccccc2)c1 | 4.5 | 1.5 | 1.6 | x | -0.6 | x | x
Nc1ccc(Oc2ccc([N+](=O)[O-])cc2[N+](=O)[O-])cc1 | 54.3* | 5.1 | 4.0 | 4.2 | 2.3 | -0.4 | 57.5* | LYPLA2 ABPP=1.0
O=C(Nc1ccccc1Oc1ccccc1)C1=COCCO1 | 3.3 | -6.6 | 2.2 | x | -0.2 | x | x
COc1ccc(N2CCN(C(=O)C3CCN(S(=O)(=O)c4cccs4)CC3)CC2)cc1 | 42.8* | 3.0 | 3.6 | 24.7 | -0.2 | 1.0 | 52.0* | LYPLA2 ABPP=37.0
CCOC(=O)c1ccc(NC(=O)c2ccccc2[N+](=O)[O-])cc1 | -7.4 | -0.2 | 0.7 | -4.9 | 0.1 | 1.8 | x
O=C(CN1C(=O)COc2ccc(S(=O)(=O)N3CCOCC3)cc21)Nc1cccc(Cl)c1 | 33.0* | -1.0 | 3.5 | x | -7.0 | x | 45.8*
COc1ccccc1NC(=O)C1CCCN(S(=O)(=O)c2ccc(-n3cnnn3)cc2)C1 (stereo not given) | 4.9 | 11.1 | 2.1 | x | -0.2 | x | x
COc1cccc(NC(=O)CN2C(=O)COc3ccc(S(=O)(=O)N4CCCCCC4)cc32)c1 | 34.9* | 16.6 | 4.7 | x | 1.3 | x | 38.2*
C[C@H]1CN([C@@H](C)CO)C(=O)CCCn2nncc2CO[C@H]1CN(C)S(=O)(=O)c1cccc(F)c1 | x | x | -1.3 | x | x | x | x
O=C(CCC(=O)N1CCN(c2ccc(Cl)c(Cl)c2)CC1)c1ccccc1 | 37.2* | -31.0 | 1.4 | x | 12.7 | x | 31.5*
COC(=O)CCC(=O)OC1(C)C(=O)C2=CN(Cc3ccc4c(c3)OCO4)C(c3ccc(OC)cc3)=CC2=C(Br)C1=O (stereo not given) | 0.4 | 30.1 | 1.8 | x | 0.8 | x | x
O=C(COc1ccc(/C=C2/NC(=O)NC2=O)cc1)Nc1ccc(F)cc1 | -12.0 | 15.5 | 1.9 | x | -5.4 | x | x
O=C(C1CCCN(c2ncnc3c2nc2n3CCCCC2)C1)N1CCN(c2ccc(Cl)cc2)CC1 (stereo not given) | 4.9 | -5.2 | -2.3 | x | 4.1 | x | x
COc1ccc(N2CCN(C(=O)C3CCN(S(=O)(=O)c4ccc5c(c4)oc(=O)n5C)CC3)CC2)cc1 | 32.5* | -1.4 | 4.9 | x | 2.9 | x | 40.8*
c1ccc(NC2=Nc3cccc4cccc2c34)cc1 | 0.8 | 2.4 | -2.5 | -26.6 | 5.4 | 6.7 | x
SMILES | LYPLA2 inh | PREPL inh | Rin1 Abl inh | Hck Nef HTS | LYPLA1 inh | p97 ATPase inh | LYPLA2 confirm | others
COc1cc(NC(=O)CN2C(=O)COc3ccc(S(=O)(=O)N4CCOCC4)cc32)cc(OC)c1 | 7.3 | 4.6 | -0.4 | x | -3.2 | x | x
CC1CCCC(C)N1C(=O)COC(=O)CCC1CCCC1 (stereo not given) | 36.2* | 2.9 | 4.6 | x | 0.5 | x | 1.4
Cc1ccccc1-c1cc(C(=O)Nc2sc(C)c(C)c2C(N)=O)c2ccccc2n1 | -12.9 | 9.1 | -0.8 | 4.7 | -13.3 | -4.1 | x
N#Cc1ccc(-c2ccc(OCC(=O)NCCc3ccccc3)cc2)cc1 | 34.8* | -1.4 | -2.3 | 2.2 | 3.8 | -1.2 | 15.2
O=[N+]([O-])c1ccc(Oc2cccc(Br)c2)c2ccncc12 | 80.6* | 36.3 | -3.3 | -0.7 | 11.2 | 2.6 | 79.0* | LYPLA2 ABPP=57.0*
CC(=O)c1ccc(N2CCN(C(=O)C3CCN(S(=O)(=O)c4ccc(F)cc4)CC3)CC2)cc1 | 34.9* | 8.8 | -1.9 | x | 0.7 | x | 25.4
COc1ccc(N2CCN(CCS(=O)(=O)c3cc(Cl)ccc3Cl)CC2)cc1 | 1.5 | 8.1 | 0.4 | x | -0.1 | x | x
Cc1ccc(-c2cc(C(F)F)n3ncc(C(=O)Nc4c(C)nn(Cc5c(Cl)cccc5Cl)c4C)c3n2)cc1 | -5.8 | 11.1 | 0.4 | 7.5 | -10.6 | 3.0 | x
O=C(Nc1ccc(Nc2ccncc2)cc1)c1ccc(Nc2ccnc3ccc([N+](=O)[O-])cc23)cc1[N+](=O)[O-] | 27.4* | 13.6 | 0.7 | -157.8 | 6.4 | 8.5 | 6.1
CN1C(=O)CC(=O)N(C)c2cc(S(=O)(=O)N(C)Cc3ccccc3)ccc21 | 1.9 | -2.5 | 3.0 | x | -5.5 | x | x
O=C(CCNC(=O)C1CCN(S(=O)(=O)c2ccccc2)CC1)NCc1ccc(Cl)c(Cl)c1 | 5.6 | 9.1 | -4.5 | x | -1.1 | x | x
O=C(c1cc(COc2ccc(F)cc2Cl)on1)N1CCC(c2ccncc2)CC1 | 32.8* | 3.8 | 0.5 | 16.8 | 6.5 | -1.6 | 30.2*
COc1ccc(-c2noc(CCC(=O)N3CCN(c4cccc(C(F)(F)F)c4)CC3)n2)cc1 | 69.0* | -12.6 | -3.3 | 7.1 | 4.8 | -2.3 | 67.1* | LYPLA2 ABPP=70.0*
Cc1cc(C)c2c(n1)SCC(=O)N2CC(=O)Nc1ccc(Br)c(C)c1 | 55.9* | 10.6 | -0.2 | x | -2.9 | x | 32.7*
CC(=O)c1ccc(N2CCN(C(=O)C3CCN(S(=O)(=O)Cc4ccccc4)CC3)CC2)cc1 | 36.0* | 4.9 | -2.2 | 1.8 | -1.5 | 2.0 | 33.3*
COCCN1C[C@@H](CO)O[C@@H](n2cnc3c(NC4CC4)ncnc32)C1 | x | x | 0.7 | x | x | x | x
CC1=C(C(=O)OCC2CCCO2)C(c2ccncc2)C2=C(CCCC2=O)N1 (stereo not given) | -9.3 | 2.6 | -3.0 | 9.4 | -1.9 | -7.7 | x
O=C(CN1CCN(C/C=C/c2ccccc2)CC1)Nc1cc([N+](=O)[O-])ccc1Cl | 30.9* | 48.6* | -3.8 | 2.7 | 21.7* | -1.7 | 28.5*
CC(C)/C=C/CN1CCC(Oc2ccc(C(=O)N3CCCC3)cc2)CC1 | 59.8* | -1.6 | 4.2 | x | -0.1 | x | 4.7
COc1ccc(/C=N/NC(=O)c2ccc3c(c2)OCO3)c(C(=O)O)c1OC | 3.0 | -0.5 | 2.5 | x | 2.5 | x | x
